Inconclusive results are not listed. Where a call stands in place of a potency, no number is given. A structure can be active in one record and inactive in another. Activity calls are given as the source filed them. Unless noted, calls come from the whole dose curve; as a rule, active = well fitted curve in the direction sought with a large enough effect in the repeat runs; inconclusive = weak or mixed curves; inactive = no such curve, though single readings can be large; an effect the other way counts as inactive or inconclusive.
Experiments:
[1] = qHTS assay to identify small molecule agonists of H2AX (AID 1224845; active = well fitted activation curve with a large enough effect in the signal ratio in the repeat runs, not every such curve was filed as active; the % refers to the signal ratio)
In short: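 Wild-type CHO-K1 cells plated overnight, then exposed 3 hr at 37C to compounds at 15 concentrations (0.76% DMSO). Lysed, then HTRF anti-pH2AX(S139)-cryptate/anti-H2AX-d2 detection after 24 hr at room temperature; emissions 665 and 620 nm.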

[2] = qHTS assay to identify small molecule agonists of the hypoxia (HIF-1) signaling pathway (AID 1224846; active = well fitted activation curve with a large enough effect in the signal ratio in the repeat runs, not every such curve was filed as active; the % refers to the signal ratio)
In short: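 Cell line: CellSensor HRE-bla ME-180; 2,000 cells/well; 0.5% dialyzed FBS; 5 h preincubation; DMSO compound pin transfer; 17 h, 37C, 5% CO2; CCF4-AM added; bla FRET signal scored for activation.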

[3] = qHTS assay to identify small molecule agonists of H2AX - cell viability counter screen (AID 1224847; calls by dose curve; note: nearly all actives have a fitted effect of over 30% in size; note: potency is the fitted concentration of half-maximal effect)
In short: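 Read-out: CellTiter-Glo luminescence, 30 min RT. Cells: wild-type CHO-K1, 1000/well, 10% FBS, plated overnight at 37C. Treatment: 15 concentrations, 3 hr, 37C, 0.76% DMSO.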

[4] = qHTS assay to identify small molecule antagonists of the estrogen related receptor (ERR) signaling pathway from Tox21 library (AID 1224848); note: nearly all actives have a fitted effect of over 50% in size; note: potency is the fitted concentration of half-maximal effect
In short: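 Cells: ERR line, 2,000/well; 6 h preincubation 37 C/5% CO2. Cpd in DMSO via pin tool; 18 h, 37 C. ONE-Glo, 30 min RT, luminescence.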

[5] = qHTS assay to identify small molecule agonists of the estrogen related receptor (ERR) signaling pathway from Tox21 library (AID 1224849; calls by dose curve; note: nearly all actives have a fitted effect of over 15% in size); settings: ERR reporter cell line, ONE-Glo luciferase, 18 h; at 92.4 µM (top of the series) unless noted
In short: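 ERR cells, 6 h pre-incubation 37 C/5% CO2; cpd in DMSO pinned; 18 h 37 C; ONE-Glo added, 30 min RT; luminescence read. Agonist mode, qHTS.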

[6] = qHTS RealTime-Glo MT Cell Viability Assay in HepG2 cells - 24 hour (AID 1224867); note: nearly all actives have a fitted effect of over 50% in size; note: potency is the fitted concentration of half-maximal effect
In short: (§1)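 HepG2 cells (600/well) were dispensed with RealTime-Glo reagents, incubated 5 h at 37 °C, then treated with compounds in DMSO for up to 40 h. Nonlytic NanoLuc luminescence reflecting viable cells was read at each stated time point.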

[7] = A CellTox Green Cytotoxicity Assay to monitor cytotoxicity in HEK293 cells - 0 hour (AID 1224869); note: nearly all actives have a fitted effect of over 50% in size
In short: (§2)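 Nonlytic real-time cytotoxicity: HEK293 + CellTox Green reagent plated, 5 h preincubation, pintool compound addition (23 nL in DMSO), 37 C for 40 h, fluorescence measured at successive time points.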

[8] = qHTS RealTime-Glo MT Cell Viability Assay in HepG2 cells - 40 hour (AID 1224870); note: nearly all actives have a fitted effect of over 50% in size; note: potency is the fitted concentration of half-maximal effect
In short: (§3)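 HepG2 cells mixed with RealTime-Glo MT reagents (NanoLuc plus cell-permeant prosubstrate) were seeded at 600 cells/well, incubated 5 h at 37 C/5% CO2, then pinned with compounds in DMSO; nonlytic luminescence tracked viability during 40 h treatment.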

[9] = A CellTox Green Cytotoxicity Assay to monitor cytotoxicity in HEK293 cells - 40 hour (AID 1224871); note: nearly all actives have a fitted effect of over 45% in size; note: potency is the fitted concentration of half-maximal effect
In short: as §2

[10] = qHTS RealTime-Glo MT Cell Viability Assay in HepG2 cells - 8 hour (AID 1224873); note: nearly all actives have a fitted effect of over 55% in size
In short: as §3

[11] = A CellTox Green Cytotoxicity Assay to monitor cytotoxicity in HEK293 cells - 24 hour (AID 1224875); note: nearly all actives have a fitted effect of over 45% in size; note: potency is the fitted concentration of half-maximal effect
In short: as §2

[12] = A CellTox Green Cytotoxicity Assay to monitor cytotoxicity in HepG2 cells - 16 hour (AID 1224876); note: nearly all actives have a fitted effect of over 45% in size; note: potency is the fitted concentration of half-maximal effect
In short: (§4)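 Read-out is fluorescence of a cyanine dye excluded from live cells that stains DNA of dead HepG2 cells, with signal proportional to cytotoxicity. Plates were read at 0, 8, 16, 24, 32 and 40 h after compound addition.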

[13] = qHTS RealTime-Glo MT Cell Viability Assay in HepG2 cells - 32 hour (AID 1224877); note: nearly all actives have a fitted effect of over 55% in size; note: potency is the fitted concentration of half-maximal effect
In short: as §1

[14] = A CellTox Green Cytotoxicity Assay to monitor cytotoxicity in HepG2 cells - 24 hour (AID 1224878); note: nearly all actives have a fitted effect of over 45% in size; note: potency is the fitted concentration of half-maximal effect
In short: as §4

[15] = A CellTox Green Cytotoxicity Assay to monitor cytotoxicity in HepG2 cells - 40 hour (AID 1224879); note: nearly all actives have a fitted effect of over 40% in size; note: potency is the fitted concentration of half-maximal effect
In short: as §4

[16] = qHTS assay to identify small molecule agonists of the hypoxia (HIF-1) signaling pathway - cell viability counter screen (AID 1224844; calls by dose curve; note: nearly all actives have a fitted effect of over 50% in size)
In short: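 ME-180 HRE-bla cells, 2,000/well, 0.5% dialyzed FBS; 5 hr settle, 17 hr compound at 37C/5% CO2; CCF4-AM reporter read first, then CellTiter-Glo luminescence after 30 min RT.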

[17] = qHTS RealTime-Glo MT Cell Viability Assay in HEK293 cells - 32 hour (AID 1224868); note: nearly all actives have a fitted effect of over 50% in size; note: potency is the fitted concentration of half-maximal effect
In short: (§5)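 HEK293 cells seeded with NanoLuc/prosubstrate reagent, rested 5 h at 37 C, then dosed and kept at 37 C up to 40 h. Nonlytic real-time luminescence from viable cells read at 0, 8, 16, 24, 32 and 40 h.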

[18] = qHTS RealTime-Glo MT Cell Viability Assay in HEK293 cells - 40 hour (AID 1224874); settings: RealTime-Glo luminescence; max response: stronger effect = lower value; note: nearly all actives have a fitted effect of over 50% in size; note: potency is the fitted concentration of half-maximal effect
In short: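 Cells were seeded together with NanoLuc luciferase and a prosubstrate that viable cells reduce to a luciferase substrate. After a 5 h incubation at 37 C/5% CO2, compounds were added and luminescence was measured repeatedly during 40 h of treatment.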

[19] = qHTS RealTime-Glo MT Cell Viability Assay in HEK293 cells - 16 hour (AID 1224872); note: nearly all actives have a fitted effect of over 50% in size; note: potency is the fitted concentration of half-maximal effect
In short: as §5

O=C1CN=C(c2ccccc2)c2cc(Cl)ccc2N1CC1CC1
Potency [1]: inactive | outcome [2]: inactive | Potency [3]: 94.2 µM (active) | Potency [4]: 51 µM (active) | activity change, positive = activation [5]: -41.3% (inactive) | Potency [6]: inactive | Potency [7]: inactive | Potency [8]: inactive | Potency [9]: inactive | Potency [10]: inactive | Potency [11]: inactive | Potency [12]: inactive | Potency [13]: inactive | Potency [14]: inactive | Potency [15]: inactive

CC(c1ccc(O)cc1)(c1ccc(O)cc1)c1ccc(O)cc1
Potency [16]: inactive | Potency [4]: 54.5 µM (active) | activity change, positive = activation [5]: -42.4% (inactive) | Potency [6]: inactive | Potency [17]: 54.9 µM (active) | Potency [7]: inactive | Potency [9]: inactive | Potency [10]: inactive | Potency [11]: inactive | Potency [12]: inactive | Potency [13]: inactive | Potency [14]: inactive

CC(C)(C)C(O)C(Oc1ccc(Cl)cc1)n1cncn1 (stereo not drawn)
Potency [1]: inactive | Potency [3]: inactive | Potency [6]: inactive | Potency [17]: 12.3 µM (active) | Potency [7]: inactive | Potency [8]: inactive | Potency [9]: 5.49 µM (active) | Potency [10]: inactive | Potency [18]: 11 µM (active) | Potency [11]: inactive | Potency [14]: 43.6 µM (active) | Potency [15]: 43.6 µM (active)

CC(O)(CS(=O)(=O)c1ccc(F)cc1)C(=O)Nc1ccc(C#N)c(C(F)(F)F)c1 (stereo not drawn)
Potency [1]: inactive | Potency [3]: 41.6 µM (active) | activity change, positive = activation [5]: -29.9% [at 42.5 µM] (inactive) | Potency [7]: inactive | Potency [9]: inactive | Potency [11]: inactive | Potency [12]: inactive | Potency [14]: inactive | Potency [15]: inactive

II
Potency [1]: inactive | Potency [6]: 15.5 µM (active) | Potency [17]: inactive | Potency [7]: inactive | Potency [8]: 5.49 µM (active) | Potency [9]: 38.9 µM (active) | Potency [19]: inactive | max response [18]: -3.85% (inactive) | Potency [11]: 38.9 µM (active) | Potency [12]: 38.9 µM (active) | Potency [13]: 7.76 µM (active) | Potency [14]: 34.7 µM (active)

CCOP(=S)(OCC)Oc1nc(Cl)c(Cl)cc1Cl
Potency [16]: inactive | outcome [2]: inactive | Potency [3]: 56.8 µM (active) | Potency [6]: inactive | Potency [17]: 21.9 µM (active) and inactive | Potency [7]: inactive | Potency [8]: inactive | Potency [9]: 34.8 µM (active) and inactive | Potency [19]: 21.9 µM (active) and inactive | Potency [10]: inactive | Potency [18]: 24.6 µM (active) | max response [18]: -11.7% (inactive) | Potency [12]: inactive | Potency [13]: inactive | Potency [14]: inactive | Potency [15]: inactive

CS/C(C)=N/OC(=O)N(C)SN(C)C(=O)O/N=C(\C)SC
Potency [1]: inactive | outcome [2]: inactive | activity change, positive = activation [5]: -68.2% (inactive) | Potency [17]: 49 µM (active) | Potency [7]: inactive | Potency [9]: 49 µM (active) | Potency [19]: 38.9 µM (active) | Potency [18]: 43.6 µM (active) | Potency [14]: 54.9 µM (active)

CC1(C)CCC(Cc2ccc(Cl)cc2)C1(O)Cn1cncn1 (stereo not drawn)
Potency [1]: inactive | outcome [2]: inactive | Potency [3]: 101 µM (active) | Potency [4]: 30.6 µM (active) | activity change, positive = activation [5]: -53.4% (inactive) | Potency [6]: inactive | Potency [17]: 24.5 µM (active) | Potency [7]: inactive | Potency [19]: 24.5 µM (active) | Potency [18]: 24.5 µM (active) | Potency [11]: inactive | Potency [12]: 54.9 µM (active) | Potency [13]: inactive | Potency [15]: 54.9 µM (active)

O=NN1CCNCC1
Potency [1]: inactive | outcome [2]: inactive | Potency [3]: inactive | Potency [6]: inactive | Potency [17]: inactive | Potency [7]: inactive | Potency [8]: inactive | Potency [9]: inactive | Potency [19]: inactive | Potency [10]: inactive | max response [18]: 9.64% (inactive) | Potency [11]: inactive | Potency [12]: inactive | Potency [13]: inactive | Potency [14]: inactive | Potency [15]: inactive

COP(=S)(Oc1cc(Cl)c(Br)cc1Cl)c1ccccc1 (stereo not drawn)
Potency [1]: inactive | outcome [2]: inactive | activity change, positive = activation [5]: -31.4% (inactive) | Potency [6]: inactive | Potency [7]: inactive | Potency [9]: inactive | Potency [10]: inactive | Potency [11]: inactive | Potency [13]: inactive

O=C(O)C(F)(F)C(F)(F)C(F)(F)C(F)(F)C(F)(F)C(F)(F)C(F)(F)C(F)(F)C(F)(F)C(F)(F)F
Potency [1]: inactive | Potency [4]: inactive | activity change, positive = activation [5]: 8.05% (inactive) | Potency [6]: inactive | Potency [17]: inactive | Potency [7]: inactive | Potency [9]: inactive | Potency [19]: inactive | max response [18]: 13.9% (inactive) | Potency [11]: inactive

O=C(CBr)OCc1ccccc1
Potency [16]: inactive | outcome [2]: inactive | Potency [3]: inactive | Potency [6]: inactive | Potency [17]: inactive | Potency [7]: inactive | Potency [8]: inactive | Potency [9]: inactive | Potency [10]: inactive | Potency [11]: inactive | Potency [12]: inactive | Potency [13]: inactive | Potency [14]: inactive

CCOP(=S)(OCC)SCSCC
Potency [1]: inactive | outcome [2]: inactive | Potency [3]: inactive | Potency [6]: inactive | Potency [17]: inactive | Potency [7]: inactive | Potency [9]: inactive | Potency [19]: inactive | Potency [10]: inactive | max response [18]: 1.39% (inactive) | Potency [11]: inactive | Potency [12]: inactive | Potency [13]: inactive | Potency [14]: inactive

CCOC(=O)COc1cc(-c2nn(C)c(OC(F)F)c2Cl)c(F)cc1Cl
Potency [1]: inactive | Potency [4]: inactive | activity change, positive = activation [5]: 3.17% (inactive) | Potency [6]: inactive | Potency [17]: inactive | Potency [7]: inactive | Potency [8]: inactive | Potency [9]: inactive | Potency [19]: inactive | Potency [10]: inactive | max response [18]: -5.9% (inactive) | Potency [11]: inactive | Potency [12]: inactive | Potency [13]: inactive | Potency [14]: inactive | Potency [15]: inactive

O=C(CBr)c1ccccc1
Potency [16]: inactive | outcome [2]: inactive | Potency [3]: inactive | Potency [6]: inactive | Potency [17]: inactive | Potency [7]: inactive | Potency [8]: inactive | Potency [9]: inactive | Potency [19]: inactive | Potency [10]: inactive | max response [18]: 3.94% (inactive) | Potency [11]: inactive | Potency [12]: inactive | Potency [13]: inactive | Potency [14]: inactive | Potency [15]: inactive
